The source of these data is PubChem BioAssay (NCI).

About 83,000 compounds went through this panel and 20% of them were active in at least one assay; those are over-represented in the sample as a whole.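 A percent growth of 40 corresponds to 60% growth inhibition; 0 means no net growth; -100 means all cells died. Active threshold: below 10.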 Values without a mark were called inactive. The source made the active and inactive calls.

Test systems include SR leukemia; RPMI-8226 leukemia; OVCAR-8 ovarian; OVCAR-5 ovarian; OVCAR-4 ovarian; SK-OV-3 ovarian; IGROV1 ovarian; OVCAR-3 ovarian; HS 578T breast; T-47D breast; BT-549 breast; MDA-MB-435 melanoma; SW-620 colon; MCF7 breast; HCT-116 colon; HCC-2998 colon; KM12 colon; NCI/ADR-RES ovarian.
What all share (test): NCI-60 one-dose screen, 48 h (100 = growth as untreated, 0 = no growth, -100 = all killed)
Settings in all cases: 10 µM unless noted

As for `C=C(CNCCc1ccc(O)cc1)[C@@H]1CC[C@]2(CO)CC[C@]3(C)[C@H](CC[C@@H]4[C@@]5(C)CCC(N)C(C)(C)[C@@H]5CC[C@]43C)[C@@H]12` (some centres undefined), the growth is -43.9% (active) in the assay with SR leukemia; -46.5% (active) in the assay with RPMI-8226 leukemia; -56.8% (active) in the assay on OVCAR-8 ovarian; 11.4% in the assay with OVCAR-5 ovarian; -16.2% (active) in the assay with OVCAR-4 ovarian; -6.7% (active) with SK-OV-3 ovarian. The growth in the assay on IGROV1 ovarian is -57.3% (active); with OVCAR-3 ovarian, -53.5% (active); in the assay on HS 578T breast it was -66% (active); in the assay with T-47D breast, -65.7% (active); in the assay with BT-549 breast, 59.7%; in the assay with MDA-MB-435 melanoma it was -90.5% (active). Further, the growth was -81.6% (active) in the assay with SW-620 colon; -72.3% (active) in the assay with MCF7 breast; -65.9% (active) with HCT-116 colon; -89.5% (active) in the assay on HCC-2998 colon; -60.6% (active) in the assay on KM12 colon.

On to `Cc1c(Cl)cccc1NC(=O)c1sc2nc3c(cc2c1N)CCCC3`, for which the growth in the assay with SR leukemia was 9.71% (active); in the assay with RPMI-8226 leukemia it was 33%; in the assay on OVCAR-8 ovarian, 46.1%; in the assay with OVCAR-5 ovarian, 75.7%; in the assay with OVCAR-4 ovarian, 60.5%; in the assay on SK-OV-3 ovarian it was 27.7%. Moreover, the growth in the assay on IGROV1 ovarian is 57.2%; in the assay with OVCAR-3 ovarian it was 10.9%; in the assay with HS 578T breast it was 40.3%; with T-47D breast, 35%; with BT-549 breast it was 52.6%; in the assay on MDA-MB-435 melanoma, -16.1% (active). Further, the growth was 19.2% in the assay on SW-620 colon, 24.4% in the assay with HCT-116 colon, 58.5% in the assay with HCC-2998 colon and 23.6% in the assay with KM12 colon.

For the compound `O=C(Nc1ncc(Cc2ccc(Cl)cc2)s1)c1ccc2c(c1)OCCO2`, the growth was 4.7% (active) in the assay with SR leukemia; 20% with RPMI-8226 leukemia; 21.7% with OVCAR-8 ovarian; 37.1% in the assay on OVCAR-5 ovarian; 50% with OVCAR-4 ovarian; 33.4% with SK-OV-3 ovarian. In addition, the growth with IGROV1 ovarian is 22.3%; in the assay with OVCAR-3 ovarian it was 2.45% (active); with HS 578T breast, 23.6%; with T-47D breast, 46.1%; in the assay on BT-549 breast it was 38.1%; with MDA-MB-435 melanoma, 5.85% (active). In addition, the growth in the assay with SW-620 colon is 35.4%; in the assay with MCF7 breast, 10.2%; in the assay with HCT-116 colon, 9.61% (active); in the assay on HCC-2998 colon, 23.2%; in the assay with KM12 colon, 12.7%.

For `C#CCOc1cc(/C=N/Nc2nc(-c3ccc(OC)cc3)cs2)ccc1O`, the growth in the assay with SR leukemia was 74.4%; in the assay on RPMI-8226 leukemia it was 63.3%; in the assay with OVCAR-8 ovarian it was 87.9%; in the assay with OVCAR-5 ovarian, 97.1%; in the assay with OVCAR-4 ovarian, 71.7%; in the assay on SK-OV-3 ovarian it was 99.4%. In addition, the growth was 91.8% with IGROV1 ovarian; 86.3% in the assay with OVCAR-3 ovarian; 95.8% in the assay on HS 578T breast; 61.2% in the assay on T-47D breast; 84.5% in the assay on BT-549 breast; 94.7% in the assay on MDA-MB-435 melanoma. In addition, the growth is 94.8% with SW-620 colon; 68.9% with MCF7 breast; 76.5% in the assay on HCT-116 colon; 92.4% with HCC-2998 colon; 88.6% with KM12 colon.

For the compound `O=C1C(Nc2ccc(Br)cc2)=C(I)C(=O)c2ncccc21`, the growth in the assay on SR leukemia was 4.58% (active); with RPMI-8226 leukemia it was 6.59% (active); in the assay with OVCAR-8 ovarian, 2.71% (active); with OVCAR-5 ovarian, 73.5%; with OVCAR-4 ovarian, -95.6% (active); with SK-OV-3 ovarian it was 83.9%. Besides, the growth in the assay with IGROV1 ovarian is -56.7% (active); in the assay on OVCAR-3 ovarian, -85.3% (active); in the assay on HS 578T breast, 40.7%; in the assay with T-47D breast, -41.3% (active); in the assay with BT-549 breast it was 63.9%; in the assay on MDA-MB-435 melanoma, -79% (active). The growth was -24.6% (active) in the assay with SW-620 colon; -35.4% (active) in the assay with MCF7 breast; -36.2% (active) with HCT-116 colon; 87.3% in the assay on HCC-2998 colon; 49.9% in the assay on KM12 colon.

`O=C(O)/C=C\C(=O)Nc1ccc2c(c1)Cc1cc(F)ccc1-2`: the growth is 106% with SR leukemia; 97.6% in the assay with RPMI-8226 leukemia; 105% with OVCAR-8 ovarian; 107% in the assay with OVCAR-5 ovarian; 100% in the assay with OVCAR-4 ovarian; 94.2% in the assay with SK-OV-3 ovarian. The growth is 95.5% in the assay on IGROV1 ovarian; 106% in the assay on OVCAR-3 ovarian; 126% with HS 578T breast; 84.6% with T-47D breast; 111% in the assay on BT-549 breast; 102% in the assay with MDA-MB-435 melanoma. Further, the growth in the assay on SW-620 colon was 110%; with MCF7 breast it was 93.3%; in the assay on HCT-116 colon, 92.1%; with HCC-2998 colon it was 97.6%; in the assay on KM12 colon, 101%.

Turning to `CNc1nc2ncc(-c3c(C)noc3C)cc2n1Cc1ccccc1`, the growth in the assay with SR leukemia is 27.9%; with RPMI-8226 leukemia it was -2.96% (active); in the assay with OVCAR-8 ovarian, 55.9%; in the assay on OVCAR-5 ovarian it was 67.5%; with OVCAR-4 ovarian, 53.6%; with SK-OV-3 ovarian, 21%. Further, the growth in the assay on IGROV1 ovarian was 63.6%; with OVCAR-3 ovarian, 47.2%; in the assay on HS 578T breast, 39.3%; in the assay on BT-549 breast it was 60.2%; with MDA-MB-435 melanoma, 45.7%; in the assay on SW-620 colon, 71.8%. Moreover, the growth with HCT-116 colon is 26%; with HCC-2998 colon it was 63.4%; in the assay on KM12 colon, 62.1%.

As for `CO[C@H]1CC(c2ccc[nH]2)=N[C@]12O[C@@H](C)C[C@@H]1CCCCCCCc3ccc([nH]3)[C@H]12`, the growth with SR leukemia was 9.34% (active); with RPMI-8226 leukemia, -1.79% (active); in the assay with OVCAR-8 ovarian, 14.8%; in the assay on OVCAR-5 ovarian it was 29.7%; with OVCAR-4 ovarian it was 29.2%; in the assay with SK-OV-3 ovarian it was 30%. The growth is 28.9% in the assay with IGROV1 ovarian; 29.2% in the assay with OVCAR-3 ovarian; 29.2% in the assay on HS 578T breast; 11.8% with T-47D breast; 33.7% with BT-549 breast; 15.2% with MDA-MB-435 melanoma. Moreover, the growth in the assay with SW-620 colon was 21.5%; in the assay on MCF7 breast, 16.5%; in the assay on HCT-116 colon, 8.1% (active); in the assay with HCC-2998 colon, 22.1%; in the assay with KM12 colon, 18.3%.

For `[2H]C([2H])([2H])Oc1c(F)cccc1/C=C/C(=O)/C=C(O)/C=C/c1cccc(F)c1OC([2H])([2H])[2H]`, the growth is 94.8% with SR leukemia; 99.2% in the assay with RPMI-8226 leukemia; 87% with OVCAR-8 ovarian; 104% with OVCAR-5 ovarian; 89.1% in the assay on OVCAR-4 ovarian; 117% with SK-OV-3 ovarian. The growth is 101% with IGROV1 ovarian; 108% in the assay on OVCAR-3 ovarian; 112% in the assay on HS 578T breast; 92.4% with NCI/ADR-RES ovarian; 94.9% in the assay on MDA-MB-435 melanoma; 109% in the assay with SW-620 colon. The growth in the assay with MCF7 breast was 74.5%; in the assay on HCT-116 colon, 84.1%; with HCC-2998 colon, 112%; with KM12 colon it was 102%.
